In all, about 370,000 compounds went through this assay and about 2,800 (0.76%) were called active. Only a selection was taken, and actives are over-represented in it overall. A number with no mark means an inactive call. Rule as the data show it: active = inhibition above about 21%; inactive = the rest.

The target of the experiment is E3 ubiquitin-protein ligase UHRF1 (Homo sapiens) (UniProt Q96T88). As to the kind of experiment: UHRF1 methylated DNA binding inhibitors, primary screen, counter-screen for MBD2 inhibitor project, biochemical, TR-FRET, human UHRF1, single concentration (AID 687016).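 Also: UHRF1 SRA domain binding a hemimethylated CpG hairpin DNA probe; 0% = median of test compound wells and 100% = reference inhibitor.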 The note with it: UHRF1 binding to methylated oligo, at 4.4 µM, stronger effect = higher value.
Sequence of E3 ubiquitin-protein ligase UHRF1 (Homo sapiens) (Q96T88 whole entry, looked up, the tested form may be a part): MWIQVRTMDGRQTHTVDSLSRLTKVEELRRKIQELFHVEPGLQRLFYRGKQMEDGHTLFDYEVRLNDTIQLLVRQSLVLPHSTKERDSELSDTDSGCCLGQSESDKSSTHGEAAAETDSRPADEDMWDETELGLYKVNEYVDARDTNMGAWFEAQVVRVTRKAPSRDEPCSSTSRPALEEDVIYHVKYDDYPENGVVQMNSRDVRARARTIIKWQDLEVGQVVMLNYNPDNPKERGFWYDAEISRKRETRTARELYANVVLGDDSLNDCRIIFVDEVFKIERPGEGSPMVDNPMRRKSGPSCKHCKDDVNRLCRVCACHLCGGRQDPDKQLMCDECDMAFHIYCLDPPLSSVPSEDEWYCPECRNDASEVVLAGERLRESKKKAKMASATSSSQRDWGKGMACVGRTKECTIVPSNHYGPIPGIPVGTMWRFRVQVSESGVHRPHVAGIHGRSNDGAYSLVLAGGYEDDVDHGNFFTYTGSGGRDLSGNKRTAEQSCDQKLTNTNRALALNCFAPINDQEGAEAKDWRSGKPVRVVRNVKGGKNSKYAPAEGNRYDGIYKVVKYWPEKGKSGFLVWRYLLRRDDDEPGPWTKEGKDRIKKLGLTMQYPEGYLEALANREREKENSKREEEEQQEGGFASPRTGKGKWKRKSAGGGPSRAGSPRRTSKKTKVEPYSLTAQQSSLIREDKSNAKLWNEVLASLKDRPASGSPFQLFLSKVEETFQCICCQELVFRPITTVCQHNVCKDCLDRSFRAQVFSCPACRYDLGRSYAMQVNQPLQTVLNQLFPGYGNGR
As to `CCOC(=O)C1=C(C)NC2=C(C(=O)CC(C)(C)C2)C1c1ccc2c(c1)OCO2` (configuration not stated), the inhibition (usually the drop in the measured response relative to a control, in per cent) was 3.68%. The same measure for `Fc1ccc2nc(COCc3nc4ccc(F)cc4[nH]3)[nH]c2c1`: 0.71%; for `CCOC(=O)[C@]12CCCCC/C=C\1N(Cc1ccc(OC)cc1)C(=O)[C@H]2CC(=O)N1CCOCC1`: -3.09%; for `COc1ccc(CCN2C(=O)N(c3ccc(OC)cc3)C(=O)C2CC(=O)Nc2ccc(OC)cc2)cc1` (configuration not stated): 37.7% (active).

`CN(C)CCn1c(=S)[nH]c2ccc(Cl)cc2c1=O`: the inhibition was -4.42%.

In the case of `Cc1ccc(CN2CCCCC(NC(=O)C3CCCCC3)C2=O)cc1` (configuration not stated), the inhibition was -1.14%. The same measure for `O=C(Nc1ccccc1)N1CCN(Cc2nc3ccccc3c(=O)[nH]2)CC1`: 0.95%; for `COc1ccc(Cn2ccc3ccc(-c4ccc5ccn(Cc6ccccc6C)c5c4)cc32)cc1`: -0.92%. As to `O=C(c1ccc(C(F)(F)F)cc1)C1CCCN(C(=O)c2csnn2)C1` (configuration not stated), the inhibition was 0.31%. The same measure for `CCCCNS(=O)(=O)c1ccc(S(=O)(=O)n2cnc3ccccc32)cc1`: 20.7% (active).

For `C[C@H](C(=O)N(C)c1ccccc1)[C@@H](O)c1ccc(Cl)cc1`, the inhibition is -0.97%. The same measure for `COc1ccc(-c2cc(-c3nnc(SCc4ccc([N+](=O)[O-])cc4)n3N)[nH]n2)cc1`: -1.01%; for `CSc1nccc(NC(=O)c2ccc(C(C)(C)C)cc2)n1`: 5.85%; for `COC(=O)Cc1csc(/N=C/c2c(O)n(-c3cccc(C(F)(F)F)c3)c(=O)c3ccccc23)n1`: 20.8% (active).

`C[C@@H]1CN([C@H](C)CO)S(=O)(=O)c2ccc(C#C[C@@H](C)O)cc2O[C@@H]1CN(C)Cc1ccc(-c2ccccc2)cc1`: the inhibition is 0.52%. For `O=C(CN1CCCCC1)Nc1ccccc1C(=O)NC1CC1` the value was 3.15%; for `CCOc1ccc(C(C)=O)cc1COC(=O)CN1C(=O)NC2(CCCC2)C1=O`, 2.29%; for `Cc1ccc(-c2nc3ccc(Br)cn3c2Cc2ccccc2C(F)(F)F)cc1`, 2.47%. For `C=C1c2c(Cl)ccc(O)c2C(O)=C2C(=O)[C@]3(O)C(O)=C(C(N)=O)C(=O)[C@@H](N(C)C)[C@@H]3[C@@H](O)C12` (some centres not stated) the value was 58.9% (active). Take `C=CCN1C(=O)[C@@H](CC(=O)N2CCN(C(=O)c3ccco3)CC2)[C@]2(C(=O)OC)CCCCC=C12`: the inhibition is 1.46%. For `O=C(NCCc1c[nH]c2ccccc12)OCc1cn(-c2c(F)cccc2F)nn1` the value was -1.24%.

For the compound `COC(=O)c1ccc2nc(C3CCCCC3)c(Cc3cccc(F)c3)n2c1`, the inhibition was 27.9% (active). The same measure for `O=S1(=O)c2ccc(N3CCN(Cc4ccccc4F)CC3)cc2Oc2ccccc2CN1Cc1cn(Cc2ccc(Cl)cc2)nn1`: 3.23%; for `Cc1ccnc(SC2CC(=O)N(c3ccccc3)C2=O)n1` (configuration not stated): -0.14%; for `CCN(CC)C(=O)CC[C@@H]1CC[C@]2(CCCN(S(=O)(=O)C3CCCCC3)C2)O1`: -0.55%.

Regarding `O=S(=O)(Cc1ccccc1)c1nc2ccccc2n1Cc1ccccn1`, the inhibition is 0.93%. For `COc1ccc(C2CC=C(C(=O)O)C(c3ccccc3F)N2S(=O)(=O)c2ccc(C)cc2)cc1OC` (configuration not stated) the value was -0.43%.

With `COC(=O)[C@]12C[C@H](CC(=O)NCCC(C)C)C(=O)N(CCc3ccc(OC)c(OC)c3)C1=C[C@H](C(C)(C)C)O[C@@H]2C`, the inhibition was 34.2% (active).

As to `COC1=C[C@H](C(=O)NCCNC(C)=O)[C@H](C)[C@@H](c2ccccc2)CC1=O`, the inhibition is -3.81%. Take `Cc1cc(C(=O)Nc2ccc(C)c(S(=O)(=O)N3CCOCC3)c2)c2ccccc2n1`: the inhibition is 6.42%.

`CCOC(=O)N1CCN(Cc2nc3c(c(=O)n(C)c(=O)n3C)n2Cc2ccccc2)CC1`: the inhibition was 1.75%. In the case of `CCCCC(=O)Nc1ccc(C(=O)NCCCn2ccnc2)cc1`, the inhibition was -2.85%. The same measure for `CCc1cccc(OC2OC(CO)C(O)C(O)C2NC(C)=O)c1` (configuration not stated): 1.52%; for `COc1ccc2c(c1)CN1CN(CCc3ccccc3)S(=O)(=O)CC21` (configuration not stated): -5.7%; for `CCC(CO)Nc1cccc2c1S(=O)(=O)N(Cc1cn(Cc3ccccc3C(F)(F)F)nn1)Cc1ccccc1O2` (configuration not stated): 2.09%. The same measure for `CC1CCN(c2ccc(C(=O)O)cc2NS(=O)(=O)c2ccc(Br)s2)CC1`: -1.98%; for `COc1ccc(Cl)cc1NC(=O)CCS(=O)(=O)c1ccc(Br)cc1`: 45.2% (active); for `O=C(CNS(=O)(=O)c1ccccc1F)N1CCN(c2ccccn2)CC1`: -1.25%. For `CN1C[C@]2(C=C3CCCCC3n3c(=O)n(-c4ccccc4)c(=O)n32)N=C1NC(=O)c1ccccc1` (some centres not stated) the value was -2.02%.

In the case of `CC(Cc1cccs1)N(Cc1ccc(Cl)cc1)C(=O)c1ccncc1` (configuration not stated), the inhibition is 26.1% (active). The same measure for `CC(NCc1ccco1)C(=O)N1CCCCC1` (configuration not stated): 0.03%; for `CC(CN1CCCCC1)c1ccccc1` (configuration not stated): -1.54%; for `COC(=O)c1c(-c2ccc(C)cc2)csc1N`: 28.4% (active). The same measure for `COc1ccccc1C1=CC(=O)C[C@H](c2ccc(F)cc2)C1`: 1.8%; for `COc1ccc(C(=O)NCCSc2ccccc2C)cc1`: 0.98%; for `Cc1ccc(C(=O)O)cc1-c1ccc(/C=C2\SC(=O)N(CC(=O)Nc3ccc4c(c3)OCO4)C2=O)o1`: 12.9%. On to `O=C(COC(=O)c1cccc(Cl)c1)NC(=O)NCc1ccccc1`, for which the inhibition is -0.3%. For `Cc1ccc(CSc2nnc(SCC(=O)NN=Cc3cc(Br)ccc3F)s2)cc1`, the inhibition is -0.65%. As to `C[C@@H]1COc2cccc(N3CCCC3)c2S(=O)(=O)N1C`, the inhibition is 0.4%.

Regarding `CCOC(=O)C1CCN(C(=O)C(C)(C)NC(=O)Nc2ccccc2Cl)CC1`, the inhibition is 0.18%. For `CC(C)(C)C1C/C(=C/c2ccco2)C(=O)/C(=C/c2ccco2)C1` (configuration not stated) the value was 99.5% (active). For `Nn1c(SCC(=O)Nc2cccc3ccccc23)nnc1-c1cc(-c2ccc(F)cc2)n[nH]1` the value was -1.05%; for `O=C(CN1CCCCCC1)Nc1c(Cl)cc(Cl)cc1Cl`, -0.79%. The same measure for `CCc1ccc(NC(=O)C(C)OC(=O)/C=C/c2cccc([N+](=O)[O-])c2)cc1` (configuration not stated): 21.5% (active).

With `O=C(Nc1c(-c2ccccc2)nc2c(Br)cc(Br)cn12)c1ccco1`, the inhibition was 1.55%. For `CCOC(=O)[C@]12CCCC3=C1N(CCC3)C(=O)[C@@H](CC(=O)N1CCSCC1)C2` the value was -0.01%. For `O=C(CSc1nnc(-c2ccccn2)n1-c1ccc(Cl)cc1)Nc1ccccc1-c1ccccc1` the value was -0.44%; for `Cc1cc([N+](=O)[O-])nn1CCCC(=O)Nc1cccnc1Cl`, 1.45%; for `CCCCOc1ccc(C(=O)NCc2ccco2)cc1`, 25% (active). The same measure for `COC(=O)c1ccc2nc(-c3ccc(Cl)cc3)c(Cc3cccc(F)c3)n2c1`: 10.2%; for `C=CCN1C(=O)[C@@H](CC(=O)NCCCOCCCC)[C@]2(C(=O)OCC)CCCCC/C=C/12`: -0.5%; for `CC(C)C(=O)Nc1cccc(NC(=O)c2ccc([N+](=O)[O-])cc2Cl)c1`: 23.4% (active).

With `Cc1sc2ncn(CC(=O)NCCN(C)C)c(=O)c2c1S(=O)(=O)N1CCC(C)CC1`, the inhibition was -1.58%. For `Cc1cc(NC(=O)COC(=O)COc2ccc(Cl)cc2C)c([N+](=O)[O-])cc1C` the value was 23% (active); for `Cc1c(C(C)c2ccccc2O)[nH]c2ccccc12` (configuration not stated), -2.42%; for `COc1ccc(OCC(=O)Nc2cc(C)c(Cl)cc2OC)c([N+](=O)[O-])c1`, -2.47%. In the case of `COc1ccccc1Cc1c(-c2ccc(Cl)cc2)nc2ccc(Cl)cn12`, the inhibition is -0.13%. For `Cc1cccc(N2CCN(Cc3c(C)n(C)n(-c4ccccc4)c3=O)CC2)c1C` the value was -0.95%; for `COC(=O)[C@]12C[C@H](CC(=O)NCC34CC5CC(CC(C5)C3)C4)C(=O)N(Cc3ccc(Cl)cc3Cl)C1=C[C@H](COCc1ccccc1)O[C@@H]2C`, -0.14%. Turning to `CCOc1ccc(NC(=O)c2ccc(CSc3nnnn3C)cc2)cc1`, the inhibition is -0.48%.

Regarding `COc1cccc(/C=C2\CC3(OC(C)=O)CCCN2C3)c1` (configuration not stated), the inhibition is -1.67%.

Consider `C=CS(=O)(=O)N(Cc1nnn(Cc2ccccc2)c1Br)[C@H](C(=O)OC)C(C)C`, for which the inhibition was 3.67%.

Regarding `CN(C)CCNC(=O)Cc1ccc([N+](=O)[O-])cc1`, the inhibition is -0.93%. Turning to `CCOC(=O)[C@]12CCCCC/C=C\1N(Cc1ccc(OC)cc1)C(=O)[C@H]2CC(=O)NCc1ccc(C)o1`, the inhibition was -2.03%. The same measure for `CCS(=O)(=O)Nc1cc(C(=O)OC)ccc1C(=O)OC`: -4.74%; for `O=C1CCC2(CCC(c3ccc(Cl)cc3)CC2)N1CCO` (configuration not stated): -1.17%.

As to `COc1ccc2[nH]c3c(C)c4cc[n+](C)cc4c(C)c3c2c1`, the inhibition was 92.9% (active).

Consider `CN(C)[C@@H]1C(=O)C(C(N)=O)=C(O)[C@@]2(O)C(=O)C3=C(O)c4c(O)ccc(Cl)c4[C@@H](O)[C@H]3C[C@@H]12`, for which the inhibition is 35.1% (active). `Cc1ccc(S(=O)(=O)n2cnc3ccccc32)c(C)c1`: the inhibition is 8.08%. The same measure for `COc1ccc(CN(CCN2CCOCC2)C(=O)c2ccc(C)cc2)cc1OC`: -0.61%; for `O=C(CCS(=O)(=O)c1ccc(Br)cc1)NCCc1ccc(Cl)cc1`: 0.15%. On to `CCC(C(=O)OC)n1cnc2scc(-c3ccc(C)cc3)c2c1=O` (configuration not stated), for which the inhibition is 0.64%. The same measure for `COC(=O)[C@]12C[C@H](CC(=O)NCc3cccc4ccccc34)C(=O)N(CCc3ccc(OC)c(OC)c3)C1=C[C@H](C1CCCC1)O[C@@H]2C`: 0%; for `CN[C@H]1C[C@H]2c3cc(N4CCOCC4)ccc3CCN2C[C@H]1[C@H](C)O`: -0.07%. Consider `COC(=O)c1ccc2nc(-c3ccc(C)cc3)c(Cc3ccc(OC)cc3C)n2c1`, for which the inhibition was 21.6% (active). The same measure for `Cc1ccc(NC(=O)Nc2cc(C)nn2-c2ccccc2)cc1`: -0.03%. As for `CCOC(=O)CSc1nc(C)cc2c1C(=O)OC2`, the inhibition was -0.04%.
